The source of these data is PubChem BioAssay (NCATS).

Assay [1] concerns the target Aldehyde dehydrogenase, mitochondrial (Homo sapiens) (UniProt P05091). The assay is described as follows: qHTS for Inhibitors of the Aldehyde Dehydrogenase Family (ALDH2) Primary screen (AID 2061308). Also: nearly all actives have a fitted effect of over 55% in size. The settings on record: ALDH2 enzyme inhibition qHTS, 1536-well; series mostly up to 56 µM.
In assay [2] the target is Retinaldehyde dehydrogenase 3 (Homo sapiens) (UniProt P47895). Nature of the assay: qHTS for Inhibitors of the Aldehyde Dehydrogenase Family (ALDH1A3) Primary screen (AID 2061315). As to conditions: ALDH inhibition qHTS; series mostly up to 56 µM. (qHTS replaces the single test concentration by a dilution series.)

SMILES strings stand for the structures. Records with an inconclusive call do not appear. A call without a number means that no potency is given here. Activity calls are given as the source filed them. Calls follow the shape of the dose curve; as a rule, active = well fitted curve in the direction sought with a large enough effect; inconclusive = small, poorly fitted or top-dose-only effect, or another doubt; inactive = no such curve, though single readings can be large; an effect the other way counts as inactive or inconclusive.

For the compound `CCCn1c(C)nc2c(NCCCN(CCO)CCO)nc(C)nc21`, the Potency entry in assay [1] and in assay [2] was “inactive” throughout.
With `Cn1cncc1CNc1ncnc2ccc(-c3ccc4c(c3)OCO4)cc12`, the Potency result in assay [1] and in assay [2] was “inactive” in each case.
With `Cc1ccc(-c2ccc(=O)n(CC(=O)N(C)CCN(C)C)n2)cc1`, the Potency entry in assay [1] and in assay [2] was “inactive” throughout.
Regarding `Nc1nc2c(c(N3CC[C@@H](N)C3)n1)CCCc1ccccc1-2`, the Potency result in assay [1] and in assay [2] was “inactive” each time.
As for `Cc1nc(N2CCOCC2)c2nc(-c3ccccc3)n(CCN3CCCC3)c2n1`, the Potency entry in assay [1] and in assay [2] was “inactive” in each case.
As for `Cc1cc(C)nc(NC(=S)N2CCN(c3cccc(C#N)c3)CC2)c1`, the Potency entry in assay [1] and in assay [2] was “inactive” in each case.
For the compound `COc1ccc(C2Nc3ccccc3C(=O)N2Cc2cccnc2)cc1COc1c(C)cccc1C` (configuration not stated), the Potency entry in assay [1] and in assay [2] was “inactive” each time.
With `Brc1ccc(-c2csc(N3CCNCC3)n2)cc1`, the Potency entry in assay [1] and in assay [2] was “inactive” each time.
Regarding `CCCCN(C)C(=O)Cn1nc(-c2cncnc2)ccc1=O`, the Potency result in assay [1] and in assay [2] was “inactive” throughout.
Turning to `C=CCNc1oc(-c2cccc(Br)c2)nc1C#N`, the Potency result in assay [1] and in assay [2] was “inactive” in each case.
With `Cc1ccc(CNc2nc(-c3ccccc3C(F)(F)F)nc3ccccc23)cc1`, the Potency result in assay [1] and in assay [2] was “inactive” throughout.
In the case of `CCCCCn1ncc2c3sc(C)cc3n(C)c2c1=O`, the Potency result in assay [1] and in assay [2] was “inactive” throughout.
Regarding `Cc1cc(C)nc(NC(=S)N2CCN(c3cc(Cl)c(Cl)c(Cl)c3)CC2)c1`, the Potency entry in assay [1] and in assay [2] was “inactive” each time.
Regarding `O=C(NCCc1nc2ccccc2n1CCO)C1CCCCC1`, the Potency result in assay [1] and in assay [2] was “inactive” each time.
Take `COc1ccc(NC(=O)C2=C(C)NC(Nc3nc4ccccc4o3)=NC2c2ccccc2Br)cc1` (configuration not stated): the Potency entry in assay [1] and in assay [2] was “inactive” each time.
With `C=C1C(=O)O[C@@H]2C[C@@]3(C)CCCC(=C)[C@]3(O)C[C@H]12`, the Potency result in assay [1] and in assay [2] was “inactive” in each case.
